# MCF10A rereplic: inducers of DNA re-replication in MCF 10A breast cells; MCF 10A DNA re-replication, Hoechst nuclear intensity, 48 h; Potency, µM (series often up to 46.1 µM), without a hit: at the top dose activity, positive = re-replication, most hits filed as activators; 350,000 tested, 2.9% active; further: % of control where 0% means no effect; nearly all actives have a fitted effect of over 50% in size
# SW480 rerep: DNA re-replication induction in SW480 cells; SW480 DNA re-replication, Hoechst DNA content imaging, 48 h; Potency, µM (series often up to 46.1 µM), without a hit: at the highest dose re-replication activation, usual class: activators; 340,000 tested, 1.8% active; AID 624297; further: % of control where 0% means no effect; nearly all actives have a fitted effect of over 55% in size
#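 Compounds, transferred as 23 nL by pin tool, were incubated with cells for 48 hr; DNA content per nucleus was then quantified by Hoechst staining and fluorescence plate imaging.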
# KB-3-1 tox: KB-3-1 parental cell cytotoxicity. KB-3-1 viability, CellTiter-Glo ATP luminescence, 72 h. Potency, µM (doses to about 46.1 µM), actives largely listed as cytotoxic. 400,000 tested, 1.4% active. AID 1347075; further: on the % scale 0 is the no-effect control and ±100 the full control effect; nearly all actives have a fitted effect of over 60% in size
#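 Multi-concentration cytotoxicity screen in KB-3-1 cells grown in DMEM lacking phenol red with 10% FBS. After 72 h at 37 °C with compound, ATP-dependent luminescence was recorded.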
# KB-V1 MDR tox: KB-V1 MDR subline cytotoxicity; 400,000 tested, 3.4% active; Potency, µM (titrated, usually from 46.1 µM), usual class: cytotoxic; KB-V1 MDR cells viability, CellTiter-Glo, 72 h; further: on the % scale 0 is the no-effect control and ±100 the full control effect; nearly all actives have a fitted effect of over 60% in size
#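 KB-V1 MDR subline cells in DMEM (phenol-red free, 10% FBS) exposed to compounds in qHTS concentration series for 72 h at 37 degrees C. Viability read by CellTiter-Glo luminescence; concentration-effect curves fitted after normalization and correction.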
# PTAP TSG101 blk: blocks PTAP/TSG101 interaction to inhibit HIV-1 budding; 340,000 tested, under 10 active; Fluorescence polarization, FITC-PTAP peptide / Tsg101 binding; Potency, µM (top dose mostly 115 µM), inactives show at the top dose activity change, negative = inhibition, most hits filed as inhibitors; Q99816; active means well fitted inhibition curve with a large enough effect in the main read-out, with a control signal flat, not every such curve was filed as active; inconclusive means small, poorly fitted or top-dose-only effect, or effect the other way, or a change in a side signal; inactive means no such curve, though single readings can be large or run the other way; further: % of control where 0% means no effect
# Target sequence (Q99816 whole entry, looked up): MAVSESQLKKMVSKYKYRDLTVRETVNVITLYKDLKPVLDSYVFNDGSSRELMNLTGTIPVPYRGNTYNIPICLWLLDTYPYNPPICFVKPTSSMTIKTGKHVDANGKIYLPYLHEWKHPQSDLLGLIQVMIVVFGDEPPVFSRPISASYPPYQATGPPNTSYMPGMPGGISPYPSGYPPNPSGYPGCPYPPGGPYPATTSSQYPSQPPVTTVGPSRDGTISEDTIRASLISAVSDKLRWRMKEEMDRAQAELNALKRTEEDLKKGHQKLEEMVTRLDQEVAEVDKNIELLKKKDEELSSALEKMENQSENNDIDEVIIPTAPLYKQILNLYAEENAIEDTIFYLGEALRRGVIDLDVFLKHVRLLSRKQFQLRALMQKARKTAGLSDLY
#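 Fluorescence anisotropy tracks displacement of a FITC-tagged PTAP peptide (50 nM) from the Tsg101 binding domain (10 uM), following a 20 min room-temperature incubation at pH 7.5.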
# RGS4 inhibitor: inhibitors of human regulator of G protein signaling 4; P49798; Transcreener GDP fluorescence polarization, RGS4-accelerated GTP hydrolysis; Potency, µM (top dose mostly 114 µM), inactives show at the highest dose activity change, negative = inhibition, most hits filed as inhibitors; 390,000 tested, 0.039% active; further: on the % scale 0 is the no-effect control and ±100 the full control effect; nearly all actives have a fitted effect of over 75% in size
# Target sequence (P49798 whole entry, looked up): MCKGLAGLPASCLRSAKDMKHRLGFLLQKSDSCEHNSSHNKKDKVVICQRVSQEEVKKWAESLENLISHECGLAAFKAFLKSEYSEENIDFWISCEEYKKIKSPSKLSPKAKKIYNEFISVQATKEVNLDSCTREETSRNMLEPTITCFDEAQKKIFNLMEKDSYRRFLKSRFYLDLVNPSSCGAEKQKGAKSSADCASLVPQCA
#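 MLSMR compounds (23 nl, pin-transferred) preincubated 10 min at room temperature with a 500nM (2x) first reagent, then RGS4 at 900nM (2x) plus Transcreener GDP mix added; fluorescence polarization (620/688 nm) read before and after 90 min at 30 °C.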
# Active calls of the source: *; i = inactive; ? = inconclusive; · = no result shown; [ ] = another dose, or the depositor's remark. In the library only some 6.6% were active in any assay of this set; here they are far more common. Unless noted, the call rests on the fitted dose curve; in most records, active means well fitted curve in the direction sought with a large enough effect; inconclusive means small, poorly fitted or top-dose-only effect, or another doubt; inactive means no such curve, though single readings can be large; an effect the other way counts as inactive or inconclusive. Potency means the concentration at half of the fitted maximal effect.
SMILES,MCF10A rereplic,SW480 rerep,KB-3-1 tox,KB-V1 MDR tox,PTAP TSG101 blk,RGS4 inhibitor
Clc1ccc(/C=C/c2ccncc2)cc1Cl,·,·,?,i,·,·
O=[N+]([O-])c1ccc(O)c(N=Cc2sc3ccccc3c2O)c1,-33.3%,?,16.4µM*,4.11µM*,-0.6%,19.8%
Cc1ccc(OCCCCNC2CCCC(C)C2C)c(C)c1 (configuration not stated),?,?,23.1µM*,20.6µM*,0.4%,-5.9%
O=C1c2cccc3cccc(c23)C(=O)N1CCN1CCN(C(=S)Nc2ccccc2)CC1,10.1%,14.3%,i,18.4µM*,-1.1%,-15.4%
CN(C)c1oc(-c2ccco2)nc1S(=O)(=O)c1ccc(Br)cc1,4.7%,-2.3%,i,4.61µM*,-0.2%,-31.5%
O=c1ccc2c([nH]1)CCCCCCCCCC2,?,-0.1%,?,7.31µM*,-4.2%,21.0%
COc1ccc(C)cc1S(=O)(=O)n1cnc2ccccc21,?,?,5.17µM*,?,-3.2%,-6.5%
CCOC(=O)c1c(NC(=O)CN2CCCc3ccccc32)sc(C(C)=O)c1C,-2.0%,3.8%,i,4.11µM*,-0.5%,-8.9%
Cc1ccc(C(=O)N/C(=C/c2ccc(-c3cc(C(F)(F)F)ccc3Cl)o2)C(=O)NCc2cccnc2)cc1,8.2%,1.4%,?,9.2µM*,1.8%,-39.8%
COc1ccc(/C=C/C(=O)O)cc1COc1cccc(C)c1,16.9%,2.8%,i,i,-1.4%,-12.1%
COc1ccc(-c2nc3ccccn3c2Nc2ccccc2C)cc1,·,·,·,·,·,28.4%
O/N=C/c1ccc(OCc2ccccc2F)c(Cl)c1,?,7.3%,?,16.4µM*,-1.7%,19.2%
Cc1ccc(S(=O)(=O)N2C(=O)c3cccc4cccc2c34)cc1,9.2µM*,?,?,i,-3.3%,13.5%
C=C[C@@]1(C)C[C@H](OC(=O)CSC(C)(C)CNC(=O)[C@@H](N)C(C)C)[C@@]2(C)C(C)CC[C@@]3(CCC(=O)[C@@H]32)[C@H](C)[C@H]1O (some centres not stated),-0.4%,17.4%,i,?,·,·
CSc1ccc(CCNC(=O)CCCn2c(=O)c3cccn3c3ccccc32)cc1,·,·,·,·,·,-24.0%
Cc1cccn2cc(-c3ccc(S(=O)(=O)N4CCCCC4)cc3)nc12,21.4%,1.6%,i,i,-4.0%,1.0%
CC(C)COc1ccc(C(=O)N2CCCCC2CCN2CCCCC2)cc1 (configuration not stated),·,·,·,·,·,10.3%
N#Cc1nc(-c2ccc(OCc3ccccc3)cc2)oc1NCCCn1ccnc1,-1.7%,-26.8%,?,23.1µM*,-2.6%,-22.7%
COc1ccc(NC(=O)CCC(=O)c2cccs2)cc1Cl,0.8%,10.4%,i,i,-3.7%,-10.0%
CCc1nnc(NC(=O)CSc2nnc3scc(-c4ccc(C)cc4)n23)s1,-19.4%,1.6%,i,i,-3.0%,23.5%
CCOc1ccc(-c2cc3cc(OC)c(OC)cc3c(C)n2)cc1,-13.8%,1.8%,i,i,-1.1%,7.1%
COc1cc(/C=C2/SC(=S)N(CCC(=O)Nc3ccccc3)C2=O)cc(OC)c1OC,20.6µM*,0.9%,i,i,-2.2%,-3.2%
COc1ccc2c(c1)CC(C(=O)NCCN1CCN(c3cccc(Cl)c3)CC1)CO2 (configuration not stated),·,·,i,i,·,-5.8%
COc1ccc(-n2cnc3cc(C(=O)NCCC4=CCCCC4)ccc32)cc1,·,·,i,i,·,-22.5%
CCC(C(=O)NC1CCCC1)N(Cc1ccc2c(c1)OCO2)C(=O)c1snc(C(N)=O)c1N (configuration not stated),4.3%,-1.9%,i,i,-12.8%,-11.2%
SMILES,MCF10A rereplic,SW480 rerep,KB-3-1 tox,KB-V1 MDR tox,PTAP TSG101 blk,RGS4 inhibitor
CCOc1ccc(C2C(=O)N(C3CCCCCC3)CC(=O)N2CCc2ccc(Cl)cc2)cc1OC (configuration not stated),·,·,·,·,·,-3.0%
O=C(Nc1ccc([N+](=O)[O-])cc1)N1CCCCCC1,0.1%,-2.5%,i,?,-4.4%,0.0%
CCOc1ccc(Sc2cc(C(=O)NC(C)c3ccccc3)c3ccccc3n2)cc1 (configuration not stated),·,·,·,·,·,14.0%
O=C(CN1CCCCCCC1)NC(=O)NC1CCCCC1,16.4µM*,-2.5%,?,?,-0.7%,10.3%
COc1ccc(-n2cnnc2SCc2cnc(-c3ccccc3)s2)cc1,-0.5%,9.7%,i,16.4µM*,-2.2%,-8.0%
COc1ccc(C(=O)Oc2c(CN3CCOCC3)cc(Cl)c3cccnc23)cc1,?,?,10.3µM*,?,-3.2%,-5.7%
CCOc1ccccc1CNC(=O)C(CC)n1nc(C)c2c(C)n(-c3ccccc3)nc2c1=O (configuration not stated),·,·,i,?,·,8.4%
COc1cc(C2c3cc4c(cc3OC(C)(N3CCCC3)C2C)OCO4)cc(OC)c1OC (configuration not stated),0.651µM*,5.17µM*,1.46µM*,2.59µM*,-4.3%,-35.9%
COc1ccc(NC(=S)Nc2nc(CC(=O)Nc3ccccc3OC)cs2)cc1,20.6µM*,?,?,8.2µM*,0.3%,-43.2%
COc1cc(/C=C(\C#N)c2nc3ccccc3[nH]2)ccc1OC(=O)c1ccco1,?,8.8%,i,?,1.0%,-23.3%
COc1ccccc1CNC(=O)c1cc2cc(C)ccc2n1C,·,·,i,i,·,-11.3%
COc1ccc(F)cc1S(=O)(=O)NCC(c1ccco1)S(=O)(=O)c1ccc(F)cc1 (configuration not stated),·,·,·,·,·,-16.9%
CC1=NN(c2ccccc2)C(=O)/C1=C/c1c(O)n(-c2ccc(F)cc2)[nH]c1=O,-10.5%,?,20.6µM*,7.31µM*,-6.4%,27.1%
c1ccc(CSc2ccc3nnc(-c4cccnc4)n3n2)cc1,2.4%,-10.4%,i,18.4µM*,-2.2%,3.1%
CCN(CC(=O)Nc1c(F)cccc1F)C(=O)CCCc1nc2ccccc2c(=O)[nH]1,6.4%,-1.5%,i,i,-3.0%,-23.8%
COc1ccc(NC(=O)CCCn2c(=O)c3sccc3n(Cc3ccccc3C)c2=O)cc1,-0.9%,-4.1%,i,9.2µM*,1.0%,-42.4%
COc1ccc(OC)c(NC(=O)N2c3ccccc3Sc3ccccc32)c1,·,·,i,i,·,7.5%

# Compound activity from PubChem BioAssay.
